Bioassay records deposited in PubChem by several laboratories.
Beta apoptosis – beta cell apoptosis inhibition. INS-1E cytokine-induced death, ATP luminescence, 48 h; percent of positive-control rescue, neutral wells zero. AID 435005. hit rate 0.8% among 300,000. protection from apoptosis, % (test concentration not listed);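 active means Every replicate reaches about 75%, or at least half do and their mean reaches it too, limit read from the data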;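 further: 0% = cytokine-treated negative control wells and 100% = positive control rescue; higher means more ATP so stronger rescue from cytokine killing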
PP5 primary – PP5 (human) phosphatase inhibition; AID 1987; inhibition, % at 6.7 µM; P53041; purified PP5c, OMFP substrate fluorescence; hit rate 0.18% among 320,000;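 active means inhibition above the campaign's mean inhibition across all tested compounds plus 3 SD, cut at about 9.5% in these data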;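 further: 0% = DMSO only and 100% = 100 µM cantharidin control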
Target sequence (P53041 whole entry, looked up): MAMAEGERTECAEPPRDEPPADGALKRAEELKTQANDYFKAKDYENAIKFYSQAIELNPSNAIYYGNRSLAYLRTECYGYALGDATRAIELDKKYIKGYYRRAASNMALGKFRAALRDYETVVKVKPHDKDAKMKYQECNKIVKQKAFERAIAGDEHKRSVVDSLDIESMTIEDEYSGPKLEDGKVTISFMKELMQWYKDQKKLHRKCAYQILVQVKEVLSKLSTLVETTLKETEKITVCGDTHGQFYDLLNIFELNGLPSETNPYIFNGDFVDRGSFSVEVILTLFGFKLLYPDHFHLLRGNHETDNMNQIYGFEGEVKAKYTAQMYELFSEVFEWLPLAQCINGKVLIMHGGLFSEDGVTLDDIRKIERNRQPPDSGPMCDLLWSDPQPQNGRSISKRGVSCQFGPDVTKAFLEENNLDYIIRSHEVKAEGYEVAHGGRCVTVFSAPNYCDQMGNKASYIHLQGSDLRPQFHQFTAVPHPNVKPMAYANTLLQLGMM
CSC inhib – blocks cancer stem cells. cancer stem cell-like cells viability, luminescence. inhibition, % at 7.5 µM. hit rate 1.1% among 300,000. AID 2717; in the data active means inhibition above about 75%; tested in HMLE shEcad cells
PP1 inh – counter-screen for PP5 inhibitors: inhibitors of human PP1-alpha | purified PP1alpha, OMFP fluorescence | hit rate 0.9% among 320,000 | AID 2235 | inhibition, % at 6.7 µM;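 active means inhibition above the mean inhibition of all tested compounds plus 3 SD, computed separately for each screening campaign, cut at about 15% in these data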
SKKanGAS inh – inhibitors of SKKanGAS S. pyogenes growth in kanamycin (SK-promoter or general growth effect) | hit rate 1.3% among 300,000 | inhibition, % at 7.5 µM | AID 1662 | BacTiter-Glo, 6 h;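 active means mean replicate score, as percent of positive control median, at least 50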;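 further: strain carries kanamycin resistance gene driven by streptokinase promoter and grows in 40 µg/ml kanamycin; loss of luminescence reflects streptokinase promoter inhibition or plain growth inhibition; 0% = median of DMSO wells and 100% = positive control at its reference dose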
Starred values were filed as active, the others as inactive; ? = inconclusive; . = no result shown. Rows were chosen to be rich in hits. Some 3.1% of all compounds tested hit in one or more screens of this group.

SMILES	Beta apoptosis	PP5 primary	CSC inhib	PP1 inh	SKKanGAS inh
COc1ccc(C(=O)NC(=S)Nc2ccccc2N2CCCCC2)cc1[N+](=O)[O-]	0.1	-1.6	101.3*	1.2	9.4
N/C(=N\OC(=O)CCn1cccc(C(F)(F)F)c1=O)c1ccc(Cl)cc1	.	-0.9	-15.1	-1.8	-4.8
CCOc1ccccc1NC(=O)CSc1n[nH]c(N)n1	-0.2	2.4	-5.4	0.3	7.7
O=C(NNc1ccc(Cl)cc1)c1cccs1	-7.6	2.4	95.9*	-3.8	-3.5
Cc1nc(N2CCCCC2)c2c(C)c(C(=O)Nc3ccccc3C(F)(F)F)sc2n1	-1.7	2.3	77.1*	-9.8	9.1
O=C(Nc1nnc(-c2ccc3c(c2)CCCC3)o1)c1c(F)cccc1F	-2.1	0.8	21.8	6.7	94.9*
Oc1ccc(Cl)cc1CNCc1ccc(Cl)cc1	-6.9	3.3	8.6	2.3	.
COC(=O)c1cc(S(=O)(=O)N2CCOCC2)c(Cl)cc1N1CCOCC1	-3.0	1.1	-9.4	1.3	2.1
COC(=O)c1ccc(NC(=O)c2cc[n+](Cc3ccccc3)cc2)cc1	-6.7	.	-11.9	.	-5.5
Cn1c(=O)c(C(=O)NNC(=O)c2ccccc2Cl)c(O)c2ccccc21	-1.3	-4.4	17.4	7.6	50.6*
O=[N+]([O-])c1ccc(Sc2cccc3cccnc23)c([N+](=O)[O-])c1	80.0*	1.4	16.7	-0.2	.
CCOC(=O)c1cn(Cc2ccccc2)c2cc(C)nn2c1=O	3.7	0.5	14.5	2.4	1.0
Cc1ccccc1C(=O)N1CCN(c2ccc(NC(=O)c3ccc4c(c3)OCO4)cc2)CC1	4.3	0.6	77.0*	-0.1	8.8
C/C(=N\NC(=S)NCC(C)(C)C)c1cc(F)cc(F)c1O	57.3	1.4	34.0	-8.5	90.2*
COc1ccc(CCn2c(C3CCCCC3)nc3c(c(=O)c4ccccc4n3C)c2=O)cc1OC	6.7	1.5	-4.4	0.1	15.9
N#CCSc1nc2ccccc2c2nc3ccccc3n12	102.9*	-1.1	85.1*	1.8	36.2
CCCCN=C(NNc1ccc(Br)cc1)C(=O)OCC	-7.5	2.1	136.0*	2.6	9.1
CCN(CC)c1ccc2c(cc1=O)[C@@H](NC)CCc1cc(OC)c(OC)c(OC)c1-2	38.9	2.0	55.9	1.6	2.4
Cc1ccc(/C=C/C(=O)c2ccccc(=O)c2O)cc1C	22.5	0.7	96.7*	14.0	96.9*
O=C(/C=C/c1ccccc1)OCCN1C(=O)c2ccccc2C1=O	-5.6	-1.6	-6.2	3.1	-14.5
CC(C)CC(=O)c1c(O)c(C=O)c(O)c2c1O[C@@]1(C)[C@@H](C2)C[C@H]2C[C@@H]1C2(C)C	1.8	.	106.7*	.	.
COc1cc(C)c(C(=O)CC(=O)c2c(C)cc(OC)cc2C)c(C)c1	75.0*	-0.7	132.1*	-4.5	96.3*
COc1ccc(OC)c(-c2c3cc(O)c(=O)cc-3oc3cc(O)c(O)cc23)c1	0.6	-82.0	95.4*	-103.0	.
CN1CCN(C(=O)CN(C)S(=O)(=O)c2ccc(F)cc2)CC1	6.2	2.6	-1.1	-4.0	1.0
CCC(C)[C@H]1CNC(=S)N1CCc1cc(C(F)(F)F)cc(C(F)(F)F)c1 (stereo not given in full)	-0.6	9.6*	4.9	3.3	20.7
SMILES	Beta apoptosis	PP5 primary	CSC inhib	PP1 inh	SKKanGAS inh
CC(NC(=O)COc1ccccc1Cl)c1ccccc1 (stereo not given)	.	-2.2	6.6	0.4	0.5
CC(/C=N/Nc1nnc2c(n1)[nH]c1ccccc12)=C\c1ccco1	-7.2	2.9	-4.4	16.4*	-12.8
COCCn1c(SCC(=O)c2c(N)n(C3CC3)c(=O)[nH]c2=O)nnc1-c1cccc(C)c1	-3.6	1.1	-9.2	-1.4	.
CCC(=O)Nc1nc2ccccc2n1Cc1ccc(Cl)cc1	17.4	2.3	-11.4	0.6	62.1*
CCOC(=O)C(=O)NNc1ccc(Cl)cc1	-1.4	2.2	81.8*	0.6	3.3
CCc1cc(CNC(=O)c2ccc3nc(Cc4ccc(OC)c(OC)c4)oc3c2)on1	107.2*	3.1	-9.2	-3.1	-5.6
CCC(=O)NC(NC(=S)Nc1cccc2cccnc12)C(Cl)(Cl)Cl (stereo not given)	-5.5	0.9	-4.8	-1.3	1.3
Nc1nc(NC(=O)c2ccccc2)nn1-c1ccccc1	-3.5	3.3	0.3	-2.5	-11.2
Cc1ccccc1NC(=O)c1ccc2ccccc2c1	-3.2	0.7	-0.1	-0.7	7.2
Nc1c(C(=O)Nc2ccc3c(c2)OCCO3)nnn1Cc1cccc(Br)c1	1.5	5.2	77.0*	6.0	23.4
O=C(CCC(=O)c1ccc(F)cc1)Nc1cccc(S(=O)(=O)Nc2cccc(Cl)c2)c1	-3.8	5.5	42.1	6.9	12.1
O=C(O)c1ccccc1C(=O)OCCCc1ccncc1	-2.3	1.6	-9.2	2.4	-3.1
Cc1cccc(-n2c(N)c(-c3nc4ccccc4n3C)c3nc4ccccc4nc32)c1	3.1	3.5	1.7	-2.6	77.9*
CCc1cc2c(=O)n(Cc3ccco3)c(SCc3c(C)noc3C)nc2s1	5.1	1.0	58.9	6.1	99.5*
O=C(NCCc1ccccn1)c1nc(Cn2cc(Br)cn2)no1	6.0	1.4	-14.0	0.9	-2.8
O=c1cc(N2CCN(c3cccc(Cl)c3)CC2)[nH]c(=O)n1C1CCCCC1	88.6*	4.8	65.6	3.0	-3.9
COc1ccc(C(=O)NC(=S)NNC(=O)c2cccnc2)cc1	6.0	2.7	10.4	1.3	13.8
Cc1ccccc1CN(C)C(C)C(=O)NCc1ccccc1 (stereo not given)	-6.6	.	-7.0	.	2.3
Fc1ccc(CN2CCN(C(c3ccccc3)c3ccccc3)CC2)cc1	1.5	-1.5	11.7	15.8*	-5.7
COc1ccc(C(=O)Nc2ccccc2-c2nnn(CC(=O)Nc3ccc4c(c3)OCCO4)n2)cc1	-1.6	4.0	13.8	-3.1	66.0*
COc1cc(C(=O)NNC(=S)NC(=O)/C=C/c2ccccc2)cc(OC)c1OC	.	1.4	.	-1.9	93.2*
CCC1=NN(C(=O)c2cccc(Br)c2)C(O)(c2ccc(Br)cc2)C1 (stereo not given)	?	3.5	105.3*	0.7	71.3*
COc1ccc(C(=O)CC(Nc2ccc([N+](=O)[O-])cc2)c2ccc(OC)cc2)cc1 (stereo not given)	2.9	2.6	15.9	0.8	9.7
COc1ccc(/C=C2/Sc3ccc(C(=O)N4CCOCC4)cc3NC2=O)cc1OC	-9.4	3.0	-6.6	1.2	1.9
Cc1ccc(N(CC(O)CN2C(=O)NC(C)(C)C2=O)S(=O)(=O)c2ccc(C)cc2)cc1 (stereo not given)	0.2	-0.6	1.6	-7.6	-4.5
O=C(NNC(=O)C1CCC(C(=O)NNC(=O)c2cccs2)CC1)c1cccs1 (stereo not given)	-3.3	0.9	-7.2	1.9	-4.4
CSCc1cc(N(C)c2ccccc2)nc(-c2ccccn2)n1	54.8	1.4	39.0	15.2	75.4*
c1ccc(CNC2=NCCCCC2)cc1	0.2	3.3	-2.5	-5.1	-4.7
Cc1nn(Cc2ccc(C(=O)Nc3nccs3)cc2)c(C)c1Cl	0.3	1.1	83.2*	7.2	1.7
